HTT aggregate: mutant huntingtin aggregation inhibition. PC12 HttQ103-GFP aggregates, Acumen cytometry, 40 h. Potency, µM (highest dose often 46.1 µM), inactives show at the top dose activity change, negative = inhibition, hits mostly inhibitors. 1.1% of 220,000 active. AID 1688; further: potency means the concentration at half of the fitted maximal effect; on the % scale 0 is the no-effect control and ±100 the full control effect; nearly all actives have a fitted effect of over 60% in size
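Ecdysone-promoter PC12 model expressing HTT exon 1 Q103 fused to GFP, induced by tebufenozide at 100 nM final. Compounds titrated; aggregates sized 1–25 µm scored on a 488 nm laser cytometer.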
CBFb-RUNX1 inh: CBF-beta/RUNX1 interaction disruption; Potency, µM (series often up to 59.8 µM), for the others: top-dose activity, negative = inhibition, usual class: inhibitors; 230,000 tested, under 10 active; Q01196+Q13951; AlphaScreen CBFb-His/RUNX1-biotin binding, biochemical; further: % of control where 0% means no effect
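Compounds were screened at multiple concentrations against a preformed CBF-beta(His)/RUNX1(biotin) complex (30 nM of each) for 15 min at room temperature, followed by 90 min with nickel and streptavidin beads and AlphaScreen reading.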
JMJD2E inh: blocks human JMJD2E demethylase activity; B2RXH2; JMJD2E catalytic domain, FDH-coupled NADH fluorescence (FDH is formaldehyde dehydrogenase); Potency, µM (highest dose often 57.1 µM), for inactives: top-dose activity change, negative = inhibition, actives largely listed as inhibitors; 1.6% of 230,000 active; AID 2147; active means well fitted inhibition curve with a large enough effect, not every such curve was filed as active; inconclusive means small, poorly fitted or top-dose-only effect, or another doubt; inactive means no such curve, though single readings can be large or run the other way;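 further: potency means the concentration at half of the fitted maximal effect; 0% = wells with enzyme and -100% = buffer wells without enzyme; nearly all actives have a fitted effect of over 50% in size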
HPGD inh: blocks human HPGD enzyme activity; P15428; purified HPGD, NADH fluorescence kinetic, PGE2 substrate; Potency, µM, inactives show top-dose activity change, negative = inhibition, usual class: inhibitors; 4.3% of 150,000 active; active means well fitted inhibition curve with a large enough effect, not every such curve was filed as active; inconclusive means small, poorly fitted or top-dose-only effect, or another doubt; inactive means no such curve, though single readings can be large or run the other way; further: potency means the concentration at half of the fitted maximal effect; on the % scale 0 is the no-effect control and ±100 the full control effect
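20 nM HPGD preincubated 15 min at room temperature with compound in 50 mM Tris-HCl pH 8, 0.01% Tween 20. Started with 1 mM NAD+ and 30 uM prostaglandin E2; NADH fluorescence (360/450 nm) read 5 times over 30-s intervals, last minus first.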
ALDH1A1 block: inhibitors of human aldehyde dehydrogenase 1A1. P00352. Purified ALDH1A1, NADH fluorescence, propionaldehyde substrate. Potency, µM (highest dose often 75.3 µM), for the others: top-dose activity, negative = inhibition, actives largely listed as inhibitors. 7.3% of 220,000 active. AID 1030; active means well fitted inhibition curve with a large enough effect, not every such curve was filed as active; inconclusive means small, poorly fitted or top-dose-only effect, or another doubt; inactive means no such curve, though single readings can be large or run the other way;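 further: potency means the concentration at half of the fitted maximal effect; plate controls were no enzyme wells and a reference inhibitor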
Target sequence (P00352 whole entry, looked up): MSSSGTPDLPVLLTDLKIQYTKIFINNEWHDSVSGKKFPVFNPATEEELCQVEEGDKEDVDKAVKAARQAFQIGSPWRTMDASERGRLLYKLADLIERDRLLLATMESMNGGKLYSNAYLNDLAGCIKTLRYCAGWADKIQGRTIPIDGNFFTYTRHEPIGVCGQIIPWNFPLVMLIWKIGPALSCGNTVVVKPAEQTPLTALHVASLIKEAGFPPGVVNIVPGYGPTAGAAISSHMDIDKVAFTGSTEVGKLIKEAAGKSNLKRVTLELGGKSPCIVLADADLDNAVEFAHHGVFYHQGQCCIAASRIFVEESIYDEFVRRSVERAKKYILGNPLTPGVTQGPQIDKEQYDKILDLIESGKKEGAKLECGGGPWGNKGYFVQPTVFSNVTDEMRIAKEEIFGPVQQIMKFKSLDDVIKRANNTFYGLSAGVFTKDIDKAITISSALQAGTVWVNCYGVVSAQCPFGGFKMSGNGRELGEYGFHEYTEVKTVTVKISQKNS
HTT ATP protect: protects HTT-Q103 PC12 cells, measured by ATP; PC12 HTT-Q103 induced, cytoprotection, ATP luminescence, 40 h; Potency, µM (doses to about 56.4 µM), for the others: cytoprotection (ATP increase), most hits filed as activators; 0.14% of 230,000 active; further: potency means the concentration at half of the fitted maximal effect; % of control where 0% means no effect; nearly all actives have a fitted effect of over 45% in size
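Cells were plated at 1500 per well in phenol red-free DMEM with 5% equine and 5% calf serum. Tebufenozide (100 nM final) and compounds were added, then ATPlite reagent, and luminescence was read.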
Starred values were filed as active, the others as inactive; ? = inconclusive; / = not tested or not shown; [ ] = another dose, or the depositor's remark. In the library only some 9.8% were active in any assay of this set; here they are far more common. Unless noted, the call rests on the fitted dose curve; in most records, active means well fitted curve in the direction sought with a large enough effect; inconclusive means small, poorly fitted or top-dose-only effect, or another doubt; inactive means no such curve, though single readings can be large; an effect the other way counts as inactive or inconclusive.

SMILES	HTT aggregate	CBFb-RUNX1 inh	JMJD2E inh	HPGD inh	ALDH1A1 block	HTT ATP protect
Cc1c(C(=O)NCc2ccc3c(c2)OCO3)sc2nc(-c3ccccc3)cn12	-12%	1%	-12%	?	?	-15%
N[C@@]1(C(=O)O)CO[C@H]2[C@H](C(=O)O)[C@H]21	/	26%	/	-9%	-9%	-50%
CCN(CC)c1cccc(O)c1	/	3%[21.7 µM]	/	1%	?	-9%
Cc1ccc2c(c1)nnn2C1CCN(C(=O)NC23CC4CC(CC(C4)C2)C3)CC1	2%	1%	9%	-3%	18%	11%[10 µM]
Cc1ccccc1N1CCN(C(=O)c2ccc(Oc3ccc(C(F)(F)F)cn3)cc2)CC1	?	1%	-5%	-13%	-2%	-16%[10 µM]
CCN(CC)S(=O)(=O)c1ccc(N2CCCC2)c(NS(=O)(=O)c2ccc(F)cc2)c1	?	0%	3%	-27%	0.63µM*	21%[10 µM]
COC(=O)[C@@H](NC(=O)NCc1ccco1)C(C)C	-8%	7%	5%	-9%	10µM*	-4%
Cc1nn(-c2ccccc2)c2c1C(c1ccco1)C(C#N)=C(N)O2 (configuration not stated)	12%	-17%	14µM*	-15%	1µM*	-29%
O=C(NC(Cc1ccccc1)C(=O)Oc1ccc2c(C(F)(F)F)cc(=O)oc2c1)OCc1ccccc1 (configuration not stated)	?	3%	?	?	?	6%[10 µM]
CN(C)c1cccc(C(=O)NCC2CCCO2)c1 (configuration not stated)	-10%	9%	?	-16%	?	-8%
CC1(C)CC(=O)C2=C(C1)N(c1cccnc1)C(N)=C(C#N)C2c1cccs1 (configuration not stated)	-5%	1%	-3%	-26%	22µM*	/
COc1cc([N+](=O)[O-])c(OC)cc1SCc1n[nH]c(=S)n1-c1ccc(F)cc1	10%[9.22 µM]	-11%	-3%	/	2.2µM*	-3%[10 µM]
CCOC(=O)C1=C(C)N=C2c3ccccc3C(=O)C2C1c1ccccc1 (configuration not stated)	2%	-8%	-2%	1%	9%	-18%
C=CCOc1ccc(Br)cc1/C=N/O	-6%[9.22 µM]	3%	-7%	4.5µM*	?	17%
O=C1CC(c2ccco2)CC(O)=C1C=NCCO (configuration not stated)	29%	4%	-11%	/	4%	-5%
COc1ccccc1N1CCN(CC(=O)Nc2cc(F)ccc2C)CC1	-18%	-1%	-2%	-7%	18µM*	12%
Cc1c(NC(=S)Nc2ccccc2C(F)(F)F)cccc1[N+](=O)[O-]	6%	-4%	7%	/	22µM*	15%[10 µM]
Oc1ccc(/C=N/n2c(-c3ccco3)csc2=Nc2cccnc2)c(O)c1	?	?	-14%	-14%	-5%	25%[10 µM]
CCOc1cc(/C=C2\NC(=S)N(c3c(C)n(C)n(-c4ccccc4)c3=O)C2=O)ccc1O	-8%	-9%	-4%	-6%	-2%	15%[10 µM]
O=C(COc1ccc(Cl)cc1Cl)NNC(=S)NC(=O)c1ccco1	-10%[9.22 µM]	3%	?	/	/	27%[10 µM]
S[C@@H]1CCCN(Cc2ccccc2)C1	/	/	/	-1%	-8%[13.5 µM]	17%[10 µM]
O=C(CSc1ccccc1C(=O)O)c1ccc([N+](=O)[O-])cc1	-3%	-6%	-1%	/	16µM*	-20%
CC1(C)CC(CCN(Cc2ccccc2)C(=O)c2ccco2)(c2ccccc2)CCO1 (configuration not stated)	?	-6%	2%	-12%	25µM*	-6%[10 µM]
CCOC(=O)c1c(NC(=S)Nc2ccccc2)sc(C)c1C	3%	-4%	12%	22µM*	25µM*	14%[10 µM]
O=c1[nH]c2ccccc2nc1/C=C/c1ccc(O)cc1	-3%[9.22 µM]	8%	16µM*	/	1%	-44%[10 µM]
SMILES	HTT aggregate	CBFb-RUNX1 inh	JMJD2E inh	HPGD inh	ALDH1A1 block	HTT ATP protect
Cc1ccccc1C(=O)c1c[nH]c(C(=O)NCc2ccco2)c1	?	-2%	4%	-17%	20µM*	-24%
O=C(CCc1n[nH]c(=O)[nH]c1=O)N1CCCCC1	-8%	7%	4%	-19%	4.5µM*	-13%
COc1ccc(NC(=O)CN2CCN(CC(=O)Nc3ccccc3F)CC2)c(OC)c1	-3%	-1%	10%	-16%	18µM*	3%[10 µM]
O=C(NCc1ccccn1)c1cccc([N+](=O)[O-])c1	0%	-1%	3%	-9%	3%	-29%
O=C(c1ccc(CNc2c(N3CCCC3)c(=O)c2=O)cc1)N1CCc2ccccc2C1	?	18%	-1%	3.5µM*	10%	-7%
O=C(c1cnc2nc3ccccc3n2c1)c1cc(F)ccc1O	-8%	14%	-17%	/	4.5µM*	-50%
CNC(=O)CSc1nc2nc(C)cc(C)n2n1	5%[9.22 µM]	2%	-6%	-18%	-16%	4%
CC(Oc1ccc(Cl)cc1)C(=O)NNC(=S)NC(=O)c1ccco1 (configuration not stated)	?	-27%	20µM*	-5%	?	/
O=C(/C=C/c1ccco1)Nc1ccc2c(c1)OCO2	3%	-6%	-14%	/	?	-26%[10 µM]
O=C1/C(=C/c2ccc(O)cc2)SC(=S)N1CC1CCCO1 (configuration not stated)	-2%[9.22 µM]	2%	-7%	/	/	-11%[10 µM]
COC(CNC(=O)c1ccc(Cn2c(=S)[nH]c3cc4c(cc3c2=O)OCO4)cc1)OC	-23%	15%	3%	/	-4%	-1%
CCOC(=O)c1sc(N)c(C(N)=O)c1C	-14%	6%	-13%	/	?	-17%
CN(C)S(=O)(=O)c1cc(NC(=O)CN2CCN(c3ccccc3)CC2)ccc1Cl	25%	0%	-1%	3%	-3%	4%[1.9 µM]
C(=Nc1ccc2c(c1)Cc1ccccc1-2)c1ccccn1	/	/	/	-7%	-13%[13.5 µM]	-14%[10 µM]
